Results reported in PubChem BioAssay.
Calls of active or inactive are those of the source.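 Rule for the calls, unless noted: active = normalized viability below 100% at a tested concentration; inactive = the rest.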

Key:
[1] = ovarian cancer cell viability with rucaparib, profiling panel, oncology-focused library, rucaparib conditional (AID 1508598); conditions: patient-derived ovarian cancer cells, CellTiter-Glo viability, 144 h, active compounds read low
[2] = molecular target: NAD(+) hydrolase SARM1 (Homo sapiens) (UniProt Q6SZW1); assay: SARM1 TIR NADase inhibitors, cell lysate, NAD-Glo luminescence (AID 1508614;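 active = compound whose remaining NAD level is above about 45 nM, limit read from the data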;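 note: higher remaining NAD means stronger inhibition of SARM1 NADase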); conditions: SAM-TIR HEK293T lysate NADase, at 1 µM, active compounds read high
[3] = at 0.000305 µM, OCI-C5x cells, with rucaparib 10 µM, 100% = cells with rucaparib alone
[4] = at 0.000305 µM, OCI-C5x cells, without rucaparib
[5] = at 0.000305 µM, OCI-P5x cells, with rucaparib 20 µM, 100% = cells with rucaparib alone
[6] = at 0.000305 µM, OCI-P5x cells, without rucaparib
[7] = at 0.00122 µM, OCI-C5x cells, with rucaparib 10 µM, 100% = cells with rucaparib alone
[8] = at 0.00122 µM, OCI-C5x cells, without rucaparib
[9] = at 0.00122 µM, OCI-P5x cells, with rucaparib 20 µM, 100% = cells with rucaparib alone
[10] = at 0.00122 µM, OCI-P5x cells, without rucaparib
[11] = at 0.00488 µM, OCI-C5x cells, with rucaparib 10 µM, 100% = cells with rucaparib alone
[12] = at 0.00488 µM, OCI-C5x cells, without rucaparib
[13] = at 0.00488 µM, OCI-P5x cells, with rucaparib 20 µM, 100% = cells with rucaparib alone
[14] = at 0.00488 µM, OCI-P5x cells, without rucaparib
[15] = at 0.0195 µM, OCI-C5x cells, with rucaparib 10 µM, 100% = cells with rucaparib alone
[16] = at 0.0195 µM, OCI-C5x cells, without rucaparib
[17] = at 0.0195 µM, OCI-P5x cells, with rucaparib 20 µM, 100% = cells with rucaparib alone
[18] = at 0.0195 µM, OCI-P5x cells, without rucaparib
[19] = at 0.0781 µM, OCI-C5x cells, with rucaparib 10 µM, 100% = cells with rucaparib alone
[20] = at 0.0781 µM, OCI-C5x cells, without rucaparib
[21] = at 0.0781 µM, OCI-P5x cells, with rucaparib 20 µM, 100% = cells with rucaparib alone
[22] = at 0.0781 µM, OCI-P5x cells, without rucaparib
[23] = at 0.313 µM, OCI-C5x cells, with rucaparib 10 µM, 100% = cells with rucaparib alone
[24] = at 0.313 µM, OCI-C5x cells, without rucaparib
[25] = at 0.313 µM, OCI-P5x cells, with rucaparib 20 µM, 100% = cells with rucaparib alone
[26] = at 0.313 µM, OCI-P5x cells, without rucaparib
[27] = at 1.25 µM, OCI-C5x cells, with rucaparib 10 µM, 100% = cells with rucaparib alone
[28] = at 1.25 µM, OCI-C5x cells, without rucaparib
[29] = at 1.25 µM, OCI-P5x cells, with rucaparib 20 µM, 100% = cells with rucaparib alone
[30] = at 1.25 µM, OCI-P5x cells, without rucaparib
[31] = at 5 µM, OCI-C5x cells, with rucaparib 10 µM, 100% = cells with rucaparib alone
[32] = at 5 µM, OCI-C5x cells, without rucaparib
[33] = at 5 µM, OCI-P5x cells, with rucaparib 20 µM, 100% = cells with rucaparib alone
[34] = at 5 µM, OCI-P5x cells, without rucaparib

Chain of NAD(+) hydrolase SARM1 (Homo sapiens) (Q6SZW1 whole entry, looked up): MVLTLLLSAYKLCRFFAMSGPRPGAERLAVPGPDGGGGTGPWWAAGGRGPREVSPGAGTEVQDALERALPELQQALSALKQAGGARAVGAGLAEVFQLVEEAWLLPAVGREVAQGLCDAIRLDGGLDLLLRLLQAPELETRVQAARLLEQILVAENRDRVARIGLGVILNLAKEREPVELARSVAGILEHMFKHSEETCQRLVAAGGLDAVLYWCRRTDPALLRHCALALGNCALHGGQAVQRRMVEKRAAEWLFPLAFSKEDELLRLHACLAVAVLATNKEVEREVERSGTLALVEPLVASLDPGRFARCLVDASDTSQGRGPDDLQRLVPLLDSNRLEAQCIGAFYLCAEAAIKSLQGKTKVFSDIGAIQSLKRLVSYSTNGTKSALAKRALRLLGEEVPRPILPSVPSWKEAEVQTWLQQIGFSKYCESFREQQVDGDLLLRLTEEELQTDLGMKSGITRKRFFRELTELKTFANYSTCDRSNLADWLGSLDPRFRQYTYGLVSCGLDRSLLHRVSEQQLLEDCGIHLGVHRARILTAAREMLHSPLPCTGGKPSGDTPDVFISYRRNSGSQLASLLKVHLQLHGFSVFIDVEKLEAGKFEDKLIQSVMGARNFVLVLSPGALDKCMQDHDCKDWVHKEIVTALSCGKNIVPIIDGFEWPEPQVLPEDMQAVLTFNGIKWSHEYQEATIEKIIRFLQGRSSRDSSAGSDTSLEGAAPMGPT

CC#C[C@@]1(O)CC[C@H]2[C@@H]3CCC4=CC(=O)CCC4=C3[C@H](c3ccc(N(C)C)cc3)C[C@@]21C
active: viability [1, 5] 88.4% | viability [1, 6] 89.8% | viability [1, 9] 88.8% | viability [1, 10] 94.8% | viability [1, 13] 93.3% | viability [1, 14] 95% | viability [1, 17] 86.7% | viability [1, 18] 87.4% | viability [1, 21] 84.5% | viability [1, 22] 86.4% | viability [1, 25] 83.6% | viability [1, 26] 89.9% | viability [1, 29] 87.2% | viability [1, 30] 91% | viability [1, 33] 72.1% | viability [1, 34] 89.7%
inactive: viability [1, 3] 124% | viability [1, 4] 104% | viability [1, 7] 112% | viability [1, 8] 114% | viability [1, 11] 122% | viability [1, 12] 108% | viability [1, 15] 118% | viability [1, 16] 110% | viability [1, 19] 122% | viability [1, 20] 111% | viability [1, 23] 113% | viability [1, 24] 118% | viability [1, 27] 121% | viability [1, 28] 118% | viability [1, 31] 162% | viability [1, 32] 140%

CCC(C)(C)C(=O)O[C@@H]1C[C@@H](C)C=C2C=C[C@H](C)[C@@H](CC[C@@H]3C[C@@H](O)CC(=O)O3)[C@H]21
inactive: viability [1, 3] 109% | viability [1, 4] 119% | viability [1, 5] 102% | viability [1, 6] 113% | viability [1, 7] 108% | viability [1, 8] 113% | viability [1, 9] 110% | viability [1, 10] 115% | viability [1, 11] 112% | viability [1, 12] 110% | viability [1, 14] 110% | viability [1, 16] 112% | viability [1, 18] 101%
active: viability [1, 13] 96.9% | viability [1, 15] 95.4% | viability [1, 17] 94.2% | viability [1, 19] 76.6% | viability [1, 20] 70.9% | viability [1, 21] 72.4% | viability [1, 22] 66.6% | viability [1, 23] 36% | viability [1, 24] 32% | viability [1, 25] 13.1% | viability [1, 26] 14.5% | viability [1, 27] 24.2% | viability [1, 28] 27.2% | viability [1, 29] 7.81% | viability [1, 30] 7.43% | viability [1, 31] 8.07% | viability [1, 32] 7.81% | viability [1, 33] 5.14% | viability [1, 34] 3.59%

CO/N=C(\C(=O)N[C@@H]1C(=O)N2C(C(=O)O)=C(CSc3nnnn3C)CS[C@H]12)c1csc(N)n1
inactive: remaining NAD [2] 10 nM

CC[C@]1(O)C[C@@H]2CN(CCc3c([nH]c4ccccc34)[C@@](C(=O)OC)(c3cc4c(cc3OC)N(C=O)[C@@H]3C45CCN4CC=C[C@](CC)([C@H]45)[C@H](OC(C)=O)[C@]3(O)C(=O)OC)C2)C1 (some centres undefined)
active: viability [1, 4] 99.3% | viability [1, 5] 88.8% | viability [1, 6] 86.4% | viability [1, 8] 98.8% | viability [1, 10] 90.1% | viability [1, 14] 86.3% | viability [1, 15] 88.9% | viability [1, 16] 66.1% | viability [1, 17] 70.6% | viability [1, 18] 25.9% | viability [1, 19] 45.1% | viability [1, 20] 37.2% | viability [1, 21] 51% | viability [1, 22] 17.4% | viability [1, 23] 42.3% | viability [1, 24] 27.2% | viability [1, 25] 56.1% | viability [1, 26] 16.7% | viability [1, 27] 34.8% | viability [1, 28] 21.4% | viability [1, 29] 51% | viability [1, 30] 12.7% | viability [1, 31] 41.7% | viability [1, 32] 24.9% | viability [1, 33] 50.9% | viability [1, 34] 13.1%
inactive: viability [1, 3] 113% | viability [1, 7] 120% | viability [1, 9] 102% | viability [1, 11] 101% | viability [1, 12] 103% | viability [1, 13] 105%

O=C(/C=C/c1ccc2ccccc2n1)c1ccncc1
inactive: viability [1, 3] 108% | viability [1, 4] 116% | viability [1, 7] 121% | viability [1, 8] 120% | viability [1, 11] 119% | viability [1, 12] 119% | viability [1, 15] 122% | viability [1, 16] 130% | viability [1, 19] 119% | viability [1, 20] 116% | viability [1, 23] 120% | viability [1, 24] 112% | viability [1, 27] 113% | viability [1, 28] 124% | viability [1, 30] 111% | viability [1, 32] 128% | viability [1, 34] 109%
active: viability [1, 5] 96% | viability [1, 6] 84.9% | viability [1, 9] 99.6% | viability [1, 10] 91.2% | viability [1, 13] 70.3% | viability [1, 14] 17.7% | viability [1, 17] 56.8% | viability [1, 18] 13.9% | viability [1, 21] 51.3% | viability [1, 22] 15.5% | viability [1, 25] 54.4% | viability [1, 26] 13.6% | viability [1, 29] 34.2% | viability [1, 31] 3.77% | viability [1, 33] 16.9%

Nc1nc(F)nc2c1ncn2[C@H]1O[C@H](CO)[C@@H](O)[C@@H]1O
inactive: viability [1, 3] 101% | viability [1, 4] 120% | viability [1, 5] 104% | viability [1, 6] 108% | viability [1, 7] 106% | viability [1, 8] 117% | viability [1, 9] 103% | viability [1, 10] 107% | viability [1, 11] 112% | viability [1, 12] 120% | viability [1, 13] 102% | viability [1, 14] 112% | viability [1, 15] 109% | viability [1, 16] 116% | viability [1, 18] 113% | viability [1, 19] 106% | viability [1, 20] 111% | viability [1, 21] 110% | viability [1, 22] 113% | viability [1, 24] 112% | viability [1, 26] 112% | viability [1, 29] 110% | viability [1, 30] 107%
active: viability [1, 17] 97.4% | viability [1, 23] 89.3% | viability [1, 25] 99% | viability [1, 27] 80.7% | viability [1, 28] 82.4% | viability [1, 31] 79.6% | viability [1, 32] 11.9%
